Measurements as given in PubChem BioAssay AID2653 (National Center for Advancing Translational Sciences (NCATS), 2010).
Inconclusive results are not listed. The source made the active and inactive calls. Calls come from the whole dose curve; as a rule, active = well fitted curve in the direction sought with a large enough effect; inconclusive = small, poorly fitted or top-dose-only effect, or another doubt; inactive = no such curve, though single readings can be large or run the other way.

Assay: Secondary Assay for Activators of Human Pyruvate Kinase M2 isoform - Cell Titer Glo Cytotoxicity for Probe SAR
Conditions: HeLa viability, CellTiter-Glo ATP luminescence, 24 h; series mostly up to 58.2 µM
Method in brief: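 HeLa cells, 500 per well, plated 24 h then exposed to compound 24 h at 37 C. Total ATP by CellTiter-Glo luminescence after 10 min at room temperature; doxorubicin control.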

Compound | outcome
O=C1CCc2cc(S(=O)(=O)Nc3ccc4c(c3)CCC4)ccc2N1 | inactive
O=C1CCc2cc(S(=O)(=O)Nc3cccc(B(O)O)c3)ccc2N1 | inactive
O=S1(=O)N=C(Oc2ccccc2)c2ccccc21 | inactive
Cc1ccc(NS(=O)(=O)c2cc3c(cc2Cl)NC(=O)C3)cc1C | inactive
Cc1ccc(NS(=O)(=O)c2cc3c(cc2F)NC(=O)CC3)cc1Cl | inactive
Cc1ccccc1Nc1c(-c2ccc(Cl)s2)nc2ccccn12 | inactive
Nc1cc(S(=O)(=O)N2CCN(S(=O)(=O)c3ccc4c(c3)OCCO4)CC2)ccn1 | inactive
O=C1CCc2cc(S(=O)(=O)Nc3ccc(F)c(Cl)c3)ccc2N1 | inactive
Cc1ccc(Nc2c(-c3ccsc3)nc3c(C)cccn23)cc1 | inactive
O=C1c2ccccc2C(=O)N1c1cccc(=O)[nH]1 | inactive
COc1ccccc1N1C(=O)c2ccccc2C1=O | inactive
O=S1(=O)N=C(Oc2ccccc2Cl)c2ccccc21 | inactive
Cc1cc(C)n2c(Nc3ccccc3)c(-c3ccc(C)o3)nc2n1 | inactive
Cc1ccc(C)c(OC2=NS(=O)(=O)c3ccccc32)c1 | inactive
Cc1ccc(NS(=O)(=O)c2ccc3c(c2)NC(=O)CO3)cc1C | inactive
CC(=O)N1CCCc2cc(S(=O)(=O)Nc3ccc(C)c(C)c3)ccc21 | inactive
Cc1ccc(NS(=O)(=O)c2ccc3c(ccn3C)c2)cc1C | inactive
Cc1ccc(NS(=O)(=O)c2cc3c(cc2Br)NC(=O)CO3)cc1C | inactive
Cc1ccc(Nc2c(-c3ccc(C)s3)nc3ccccn23)cc1 | inactive
